From PubChem
This is a sample that favours compounds with a hit; in the whole collection about 21% have one here.
NS1 function inh: influenza NS1 inhibition; Potency, µM (highest dose often 46.1 µM); 270,000 tested, 0.4% active; AID 2326; calls by dose curve; also: actives are rising curves; nearly all actives have a fitted effect of over 50% in size
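Read-out: OD600 growth recovery of NS1-expressing budding yeast. Cells grown overnight at 30C in -URA glucose medium, washed, resuspended and diluted 1:100 in 2% galactose assay medium, pH 6.0. Same strain lacking NS1 served as positive control.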
Shiga toxin inh: Shiga toxin inhibition; 290,000 tested, 9.2% active; Vero cells, Shiga toxin protein synthesis inhibition reporter; AID 2315; inhibition, % at 38.7 µM; in the data active = inhibition mostly above about 28%, no sharp cut-off; inactive = mostly below about 43%
CHX counter: affects cycloheximide protein synthesis inhibition readout, counter-screen | cell reporter, cycloheximide protein synthesis inhibition counterscreen | 300,000 tested, 12% active | AID 2314 | max response, %; in the data active = max response mostly above about 13%, no sharp cut-off; inactive = mostly below about 14%; also: read at 38.3 µM for the half of the compounds with a filed dose
Pf growth 48h: inhibits P. falciparum growth in the first generation, 48 h | P. falciparum luciferase growth in erythrocytes, 48 h | 310,000 tested, 5.9% active | Potency, µM (series often up to 28.7 µM), hits mostly inhibitors
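Compounds are pin-transferred into medium, infected erythrocytes (2% hematocrit, 0.1% parasitemia final) are added, and plates sit one parasite generation at 37 C in 5% CO2. Detection reagent is then added and luminescence measured.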
Pf growth 96h: inhibits malaria parasite growth, 96 h; AID 504834; P. falciparum luciferase reporter growth, 96 h; Potency, µM (top dose mostly 28.7 µM), usual class: inhibitors; 320,000 tested, 6.9% active
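Parasite growth measured via integrated firefly luciferase reporter in P. falciparum. Infected erythrocytes at 2% hematocrit, 0.05% parasitemia final were treated 96 hours at 37 C under 5% CO2, and luminescence was read.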
Each line names hits and unclear results; the compound was inactive in the other large screens. Unless noted, calls follow the shape of the dose curve; as a rule, active = well fitted inhibition curve with a large enough effect; inconclusive = small, poorly fitted or top-dose-only effect, or another doubt; inactive = no such curve, though single readings can be large or run the other way.

COc1ccc(C(=NNc2ccccc2C(=O)O)c2ccc(OC)cc2)cc1	none
O=C(COC(=O)c1cccc(N2C(=O)C3CC=CCC3C2=O)c1)c1ccccc1 (configuration not stated)	Shiga toxin inh 55, CHX counter 27
CN(C)S(=O)(=O)c1cccc(NC(=O)COC(=O)/C=C/c2ccc3c(c2)OCO3)c1	CHX counter 16
CCC(C)(C)n1nnnc1C(c1cc2cc(C)ccc2[nH]c1=O)N1CCCC1 (configuration not stated)	Pf growth 96h 14.7µM
CC(SC1CCCC1)C(=O)NC(C)(C#N)C(C)C (configuration not stated)	Pf growth 96h inconclusive
Cc1ccc(NC(=O)c2c(C)nc(Nc3nc4ccccc4o3)nc2C)cc1	none
O=C(Nc1ccccc1)c1ccc(CSc2ccccn2)cc1	Shiga toxin inh 63, CHX counter 36
CC(C)Cc1nnc(NC(=O)c2ccncc2)s1	none
NC(=S)N/N=C/c1ccc(-c2ccc(Cl)c(Cl)c2)o1	CHX counter 20 (no result: Pf growth 48h, Pf growth 96h)
CCN(CC)CCNC(=O)/C(=C\c1cccn1C)NC(=O)c1cccs1	Pf growth 96h 1.85µM
C=CCNC(=O)NC(=O)COC(=O)/C(C#N)=C/c1cc(C)n(CC(C)C)c1C	none (no result: Pf growth 96h)
COc1ccc(CN2CCN(C(=O)Cn3nc(C)n4cccc4c3=O)CC2)c(OC)c1OC	none
CNC(=S)N1N=C(c2ccc(Br)cc2)CC1c1ccc(Br)cc1 (configuration not stated)	Pf growth 96h inconclusive (no result: Pf growth 48h)
COc1ccc(NC(=O)COC(=O)Cn2cnc3ccccc3c2=O)c(OC)c1	none (no result: NS1 function inh, Shiga toxin inh, CHX counter)
O=C(CSc1nnc(C2COc3ccccc3O2)o1)Nc1nccs1 (configuration not stated)	Pf growth 96h 1.31µM
O=C(Nc1ccc(N2CCCC2)cc1)c1cccc(Cl)c1Cl	Shiga toxin inh 71.0, CHX counter 24.5, Pf growth 96h inconclusive
ClCC1=Nc2cccc3cccc(c23)N1	Pf growth 48h 4.1µM, Pf growth 96h 4.7µM
O=C(O)C1CC(c2cccc(Br)c2)=NO1 (configuration not stated)	none (no result: Pf growth 96h)
CCc1ccc(NC(=O)C2CCCN2c2nn3c(=O)cc(C)nc3s2)cc1 (configuration not stated)	Pf growth 96h 13.1µM
CCCCS/C(=C(/C#N)C(N)=O)c1cc2c([nH]1)CCCC2	Pf growth 48h 2.9µM (no result: Pf growth 96h)
O=C1CN(C(=S)NC(=O)c2ccccc2[N+](=O)[O-])CCN1	Pf growth 96h 7.4µM
Cc1nc(Nc2ccc3c(c2)OCCO3)c2c(C)c(C)sc2n1	CHX counter 20 (no result: NS1 function inh)
CC(C)Sc1nc(NCc2ccco2)c2c3c(sc2n1)COC(C)(C)C3	Shiga toxin inh 92, CHX counter 21, Pf growth 48h inconclusive, Pf growth 96h inconclusive
Cc1ccsc1C(=O)Nc1ccc(F)c([N+](=O)[O-])c1	Shiga toxin inh 53, CHX counter 35
CN1CCC2(CC1)NC(=O)c1ccccc1N2	none
C=CCN(CC=C)S(=O)(=O)c1ccc(C(=O)Nc2nnc(CSC)o2)cc1	Pf growth 48h 11.7µM, Pf growth 96h inconclusive (no result: NS1 function inh)
Cc1cccc(N2C(=O)C3CCCN3C2=S)c1C (configuration not stated)	Pf growth 48h 13µM, Pf growth 96h inconclusive (no result: NS1 function inh, Shiga toxin inh, CHX counter)
O=C1C2C3C=CC(CO)(O3)C2C(=O)N1c1ccc(-c2ccccc2)cc1 (configuration not stated)	CHX counter 23.0
N#Cc1ccc(Oc2ccc(-c3cnc4ccccc4n3)cc2)cc1C#N	none
COC(=O)COc1ccc(S(=O)(=O)Nc2ccc3c(c2)OCCO3)cc1C	Shiga toxin inh 68.1, CHX counter 24.8
Cc1cc(C)c(C#N)c(SCC(=O)c2ccccc2)n1	Pf growth 96h 4.65µM
Cc1cc(N2CCCC2=O)cc(C)c1S(=O)(=O)Nc1c(C)nn(C)c1C	none (no result: NS1 function inh)
CCNC(=O)NC(=O)CSc1ccccc1F	none
CC(=C/c1ccccc1)/C=N/N1CCN(Cc2ccc(C)cc2)CC1	none
CN(C)CCNC(=O)/C=N/O	Pf growth 48h inconclusive
C/C(=N/NS(=O)(=O)c1ccc(Br)cc1)c1ccc(NC(=O)c2ccc(C)o2)cc1	Shiga toxin inh 78, CHX counter 48
COc1cc(C(=O)NC(=S)Nc2ccc(Cc3ccncc3)cc2)cc(OC)c1OC	Pf growth 48h 10.4µM
O=C(CSCc1c(Cl)cccc1Cl)Nc1ccc2c(c1)OCCO2	Shiga toxin inh 76, CHX counter 59, Pf growth 96h 3.3µM
Cc1cccc(NS(=O)(=O)c2ccc(-n3cccn3)cc2)c1C	none
CCOc1ccc(NC(=O)C/C(C)=N/NC(=O)c2cnccn2)cc1	Shiga toxin inh 32, CHX counter 22
Cc1ccc(NC(=O)CN2CCc3cc4c(cc3C2C)OCCCO4)cc1C (configuration not stated)	Pf growth 48h inconclusive, Pf growth 96h inconclusive
CC(C)n1cnc2c(Nc3cccc(F)c3)nc(NCCO)nc21	CHX counter 18.5, Pf growth 48h inconclusive, Pf growth 96h inconclusive
Cc1cccc2cc(CN(Cc3cccs3)C3(c4nnnn4C4CCCC4)CCCC3)c(=O)[nH]c12	none
COc1ccc(S(=O)(=O)N2CCOC2CNC(=O)C(=O)NCCc2ccccc2)cc1 (configuration not stated)	Pf growth 48h inconclusive, Pf growth 96h inconclusive
O=c1cc(N2CCCC2)c2ccccc2o1	none
CNC[C@H](Cc1ccccc1)NC[C@@H](Cc1cccc2ccccc12)NCCc1ccc(C)cc1	Pf growth 48h 2.6µM, Pf growth 96h 2.9µM
COc1ccc(C(=O)Nc2cc(OC)nc(OC)n2)cc1	Shiga toxin inh 53, CHX counter 19
COc1ccc(-c2nc(CN3CCC(C(=O)N4CCOCC4)CC3)c(C)o2)cc1C	Pf growth 48h inconclusive, Pf growth 96h inconclusive
CC(=O)Nc1ccc(S(=O)(=O)N2CCOCC2)cc1	Pf growth 96h 2.94µM
COC(=O)C1C(=O)C2=C(CC1C)NC(=O)CC2c1ccc(F)cc1 (configuration not stated)	Pf growth 48h 14.7µM (no result: NS1 function inh)
Cc1cc(C)n(-c2ncnc3sc4c(c23)CCCC4)n1	Pf growth 96h 13µM
COC(=O)c1cc(Cl)c(NC(=O)c2cc(OC)c(OC)c(OC)c2)cc1OC	none
O=C(NCc1ccccc1)c1cc(-c2cccc(O)c2)on1	Shiga toxin inh 60.9, CHX counter 25.0
COc1ccc2cc(C(=O)C3CCCN(C(=O)c4cc5nc(C)cc(C)n5n4)C3)ccc2c1 (configuration not stated)	none
O=C(CSc1nnc(-c2cccs2)n1-c1ccccc1)N1CCCC1	Pf growth 96h 9.28µM
COc1cc(CN(C2CCCCC2)S(=O)(=O)c2ccc(S(=O)(=O)N(C)C3CCCCC3)cc2)cc(OC)c1OC	NS1 function inh inconclusive, Pf growth 48h inconclusive, Pf growth 96h 8.3µM
COc1ccc(C(=O)Nc2ccccc2C(=O)NCCN2CCOCC2)cc1OC	none
Cc1ccc(OC(C)C(=O)Nc2ccccc2C(=O)N2CCOCC2)cc1 (configuration not stated)	none
CC(C)CCN(C)C1CCN(C(=O)Nc2c(F)cccc2F)CC1	Pf growth 96h inconclusive (no result: Pf growth 48h)
CCn1c(C)c2c(C)nnc(C)c2c1C	Pf growth 96h inconclusive
COc1ccccc1OCCn1cc(/C=N/NC(N)=S)c2ccccc21	Pf growth 48h inconclusive, Pf growth 96h inconclusive (no result: NS1 function inh)
O=C(O)CCC(=O)NCc1c(Cl)cccc1Sc1ccc(Cl)cc1	none
Cc1ccccc1-c1cn(-c2ccccc2)c(=S)[nH]1	Pf growth 48h inconclusive, Pf growth 96h inconclusive
CN(C)C(=O)c1nc2ccc(Cl)cn2c1CN1CCCC(OCc2cccnc2)C1 (configuration not stated)	Pf growth 96h inconclusive
CCOc1ccccc1NC(=O)CSc1n[nH]c(N)n1	Pf growth 96h inconclusive
C=CCCC(=O)Nc1nc(C)c(-c2csc(Nc3ccc(Cl)cc3Cl)n2)s1	Pf growth 48h inconclusive, Pf growth 96h 8.3µM
O=C(NCCCN1CCOCC1)/C(=C/c1ccco1)NC(=O)c1ccccc1	none
